# From ChEMBL document CHEMBL1857833, “Screening and optimization of specific chemical series against human African Trypanosomiasis (HAT)”
# Among all 4,400 compounds or so, about 390 (8.9%) showed an effect of 50% or more. Many of the other results were omitted from the sample, so strong results are more common in it than they were.
# Tested on: Trypanosoma brucei
# Experiment: DNDI: Inhibition of Human African Trypanosomiasis, SBRI 427, in vitro at 2 ug.mL-1
# Format: functional
row,Structure (SMILES),% inhibition [%]
1,CSc1ccc(Oc2nc(C)ccc2/C(=N/O)N2CCCc3ccccc32)cc1C,10
2,Cc1cc(Oc2ccc(/C(=N/O)NC3CC3)cn2)cc(C(C)C)c1,62
3,Cc1ccc2cccc(Oc3cc(/C(=N/O)N4C(C)CCCC4C)ccn3)c2n1 (stereo unspecified),19
4,Fc1ccccc1-c1nc(CNc2ccccc2)co1,13
5,N/C(=N\O)c1ccc(Oc2cc(Cl)ccc2Cl)nc1,10
6,Cc1ccccc1CN/C(=N\O)c1ccnc(Oc2ccc(F)c(Cl)c2)c1,14
7,Cc1ccc(/C(=N/O)NC2CCC(C)CC2)c(Oc2ccc3oc4ccccc4c3c2)n1 (stereo unspecified),3
8,O/N=C(/c1ccc(Oc2cccc3c2CCCC3)nc1)N1CCOCC1,15
9,Cc1cccc(N2CCN(Cc3coc(-c4ccccc4F)n3)CC2C)c1 (stereo unspecified),-21
10,CN(Cc1cccnc1)/C(=N\O)c1ccc(Oc2cc(Cl)ccc2Cl)nc1,-14
11,CCC(CC)N/C(=N\O)c1ccc(Oc2cc(Cl)ccc2Cl)nc1,84
12,CCOc1ccccc1-c1nc(CN(CC)Cc2ccncc2)co1,12
13,CC(C)COc1ncccc1/C(=N/O)N1CCC(C)CC1,-1
14,COc1ccc(CN/C(=N\O)c2cccnc2Oc2ccccc2OC)cc1,13
15,c1coc(-c2nc(CNC3CCCCC3)co2)c1,6
16,Cc1ccc(Oc2nc(C)ccc2/C(=N/O)NC2CCCCC2)c(C)c1,100
17,COCCN(/C(=N\O)c1ccc(C)nc1Oc1cccc(C)c1)C(C)C,23
18,Cc1cc(C)cc(Oc2ccc(/C(=N/O)NC3CCc4ccccc43)cn2)c1 (stereo unspecified),12
19,CC(C)N/C(=N\O)c1cccnc1Oc1ccc(-n2cncn2)cc1,42
20,COc1ccc(-c2nc(CNC(C)c3ccccc3)co2)cc1 (stereo unspecified),3
21,Fc1cccc(-c2nc(CNCc3cccnc3)co2)c1,17
22,O/N=C(\NC1CCN(Cc2ccccc2)C1)c1cccnc1Oc1ccccc1Cl (stereo unspecified),2

row,Structure (SMILES),% inhibition [%]
1,COc1cccc(-c2nc(CN(CCN(C)C)Cc3ccccc3)co2)c1,23
2,CC1C=CC(C)N1/C(=N\O)c1cccnc1Oc1ccc(Cl)cc1 (stereo unspecified),-7
3,Fc1ccc(-c2nc(CNCC(c3ccccc3)c3ccccc3)co2)cc1,-33
4,Oc1ccc(-c2nc(CNC34C[C@H]5C[C@@H](C3)C[C@@H](C4)C5)co2)cc1,23
5,COc1ccccc1Oc1ncccc1/C(=N/O)NC1CCCC1,99
6,c1ccc(CN2CCN(Cc3coc(-c4cccc5ccccc45)n3)CC2)cc1,18
7,Cc1ccc(Oc2nc(C)ccc2/C(=N/O)NCc2ccccc2C)c(C)c1,43
8,CC(C)(C)CN/C(=N\O)c1ccnc(Oc2cccc(F)c2)c1,76
9,CCCCCCC(C)NCc1coc(-c2ccccc2Br)n1 (stereo unspecified),28
10,CCN(CCNCc1coc(-c2ccccc2Br)n1)c1cccc(C)c1,-30
11,Cc1ccc2cccc(Oc3ccc(/C(=N/O)NC4CCCCC4)cn3)c2n1,99
12,CCOc1ccccc1CN/C(=N\O)c1cccnc1Oc1ccc(CC)cc1,99
13,O/N=C(/c1ccnc(Oc2cc(Cl)ccc2Cl)c1)N1CCC=N1,32
14,O/N=C(\NCc1ccccc1)c1cccnc1Oc1ccc(F)cc1Cl,94
15,COc1ccc(Oc2nc(C)ccc2/C(=N/O)NCc2cc(F)cc(F)c2)cc1,-8
16,Cc1ccccc1CN/C(=N\O)c1cccnc1Oc1cccc(C)c1C,85
17,COc1ccccc1CCNCc1coc(-c2ccccc2Br)n1,6
18,COc1ccc(Oc2ncccc2/C(=N/O)NCC2CCCCC2)cc1,93
19,O/N=C(/c1ccc(Oc2cccc3cccnc23)nc1)N1CCN(c2ccccc2)CC1,-27
20,CCCN/C(=N\O)c1ccc(C)nc1Oc1cccc(C(C)C)c1,4
21,COc1ccc(-c2nc(CN3CCC(N4CCCC4)CC3)co2)cc1,-12
22,COc1cccc(-c2nc(CNC34C[C@H]5C[C@@H](C3)C[C@@H](C4)C5)co2)c1,85

row,Structure (SMILES),% inhibition [%]
1,Cc1ccc(/C(=N/O)NCc2cc(F)ccc2F)c(Oc2cc(Cl)ccc2Cl)n1,-39
2,Cc1ccc(/C(=N/O)N(C)Cc2ccco2)c(Oc2cccc(C(C)C)c2)n1,67
3,COc1ccc(-c2nc(CN3CCN(c4ccc(C(C)=O)cc4)CC3)co2)cc1,4
4,CCOc1ccc(Oc2cc(/C(=N/O)NCc3ccc(C)o3)ccn2)cc1,24
5,CCc1ccc(Oc2ncccc2/C(=N/O)NCc2cccnc2)cc1,3
6,COc1ccc(Oc2ncccc2/C(=N/O)NCc2cccs2)cc1,37
7,CC(C)(C)CN/C(=N\O)c1ccnc(Oc2cc(Cl)ccc2Cl)c1,56
8,Cc1ccc(/C(=N/O)NCC2CC2)c(Oc2ccc3ccccc3c2)n1,17
9,CSc1ccc(Oc2nc(C)ccc2/C(=N/O)NCc2ccccc2C)cc1,7
10,CC(C)c1ccc(N/C(=N\O)c2ccc(Oc3ccc(-n4ccnc4)cc3)nc2)cc1,11
11,CC1CCN(/C(=N\O)c2ccnc(Oc3ccc(F)c(F)c3)c2)CC1,41
12,CC(C)c1ccc(N/C(=N\O)c2ccc(Oc3ccc4oc5ccccc5c4c3)nc2)cc1,25
13,C=CCc1ccc(Oc2nc(C)ccc2/C(=N/O)NCC2CC2)c(OC)c1,44
14,COc1ccc(Oc2ncccc2/C(=N/O)NCc2cccc(OC)c2)cc1,-6
15,COCC(C)N/C(=N\O)c1ccc(C)nc1Oc1ccc(SC)c(C)c1 (stereo unspecified),-10
16,Cc1ccc2cccc(Oc3cc(/C(=N/O)NC4CC(C)CC(C)(C)C4)ccn3)c2n1 (stereo unspecified),10
17,O/N=C(\NCc1cccs1)c1ccc(Oc2ccc3ccccc3c2)nc1,-9
18,CCOc1ccc(Oc2cc(/C(=N/O)NCc3ccccc3OC)ccn2)cc1,0
19,O/N=C(/c1ccnc(Oc2cccc(F)c2)c1)N1CCC=N1,4
20,Cc1ccc(/C(=N/O)NCc2ccncc2)c(Oc2cc(Cl)ccc2Cl)n1,-10
21,O/N=C(\NCc1ccncc1)c1cccnc1OCc1ccccc1F,-12
22,Cc1cc(Oc2ccc(/C(=N/O)N(C)Cc3cccnc3)cn2)cc(C(C)C)c1,12

row,Structure (SMILES),% inhibition [%]
1,CCn1nccc1NCc1coc(-c2ccc(F)cc2)n1,-5
2,CC1CCC(N/C(=N\O)c2ccc(Oc3c(F)c(F)cc(F)c3F)nc2)CC1 (stereo unspecified),17
3,CCOc1cccc(-c2nc(Cn3cc(C)nc3CC)co2)c1,7
4,Cc1ccc(/C(=N/O)NC2CC2)c(Oc2cccc3cccnc23)n1,29
5,Cc1cc(Oc2ccc(/C(=N/O)NCc3cc(F)cc(F)c3)cn2)cc(C(C)C)c1,17
6,COc1cccc(-c2nc(Cn3cnc(-c4ccccc4)c3)co2)c1,-15
7,CC(NCc1coc(-c2ccc(Cl)cc2Cl)n1)C(C)(C)C (stereo unspecified),55
8,CC1CC(N/C(=N\O)c2ccc(Oc3ccc4ccccc4c3)nc2)CC(C)(C)C1 (stereo unspecified),4
9,COc1cc(CN(C)Cc2coc(-c3ccc(Cl)cc3Cl)n2)cc(OC)c1OC,0
10,Cc1ccc(-c2nc(CNc3cc(C)nn3-c3ccccc3)co2)cc1,10
11,CC(C)(C)CN/C(=N\O)c1ccc(Oc2ccc3oc4ccccc4c3c2)nc1,8
12,CC(C)c1ccc(N/C(=N\O)c2ccnc(Oc3cccc(F)c3)c2)cc1,-2
13,CCCN/C(=N\O)c1ccc(C)nc1Oc1ccc(C)cc1OC,22
14,CSc1ccccc1Oc1ncccc1/C(=N/O)NCC1CC1,99
15,Cc1ccc(/C(=N/O)NCc2ccco2)c(Oc2cc(Cl)ccc2Cl)n1,62
16,CCCCCC(C)NCc1coc(-c2ccccc2OCC)n1 (stereo unspecified),99
17,COc1ccccc1CN/C(=N\O)c1ccc(Oc2cc(C)cc(C)c2)nc1,-8
18,O/N=C(/c1ccnc(Oc2ccc(Cl)cc2)c1)N1CCN(c2ccccc2)CC1,28
19,C=CCN1CCN(/C(=N\O)c2cccnc2OCC(F)(F)F)CC1,7
20,CCN1CCN(Cc2coc(-c3ccc(Cl)cc3Cl)n2)CC1,22
21,Cc1ccc(-c2nc(CNCc3ccccc3)co2)cc1,-10
22,O/N=C(\NCc1ccccn1)c1cccnc1Oc1ccc2oc3ccccc3c2c1,7

row,Structure (SMILES),% inhibition [%]
1,COc1cc(C)ccc1Oc1nc(C)ccc1/C(=N/O)n1nc(C)cc1C,-5
2,Cc1cccc(-c2nc(CNC34C[C@H]5C[C@@H](C3)C[C@@H](C4)C5)co2)c1,35
3,Cc1cc(Oc2ccc(/C(=N/O)NCc3ccncc3)cn2)cc(C(C)C)c1,3
4,CCOc1ccccc1CN/C(=N\O)c1ccc(C)nc1Oc1ccc(C)cc1C,99
5,O/N=C(\Nc1ccon1)c1ccc(Oc2cccc3cccnc23)nc1,13
6,CCc1nc(C)cn1Cc1coc(-c2cccc(OC)c2)n1,-9
7,CC1=NCCN1/C(=N\O)c1cccnc1Oc1cccc(C(F)(F)F)c1,2
8,C=COCCCNCc1coc(-c2ccc(C(C)(C)C)cc2)n1,53
9,CCOc1ccccc1-c1nc(CNC2C[C@H]3CC[C@@H]2C3)co1 (stereo partly specified),28
10,COc1cc(C)ccc1Oc1nc(C)ccc1/C(=N/O)NCc1cc(C)cc(C)c1,98
11,Cc1cn(Cc2coc(-c3cccc(F)c3)n2)c(C)n1,5
12,Clc1ccccc1-c1nc(CNCc2ccco2)co1,-7
13,O/N=C(\NCc1cc(F)ccc1F)c1ccc(Oc2ccc(Cl)cc2)nc1,-8
14,Cc1ccc(/C(=N/O)NCc2ccco2)c(Oc2ccc(Cl)cc2-c2ccno2)n1,13
15,COc1ccc(Oc2cc(/C(=N/O)NC3CCCCC3)ccn2)cc1,100
16,COC(=O)C1CCN(/C(=N\O)c2cccnc2OCC2CCCCC2)CC1,6
17,COc1ccc(CNCc2coc(-c3ccc(C(C)(C)C)cc3)n2)c(OC)c1,69
18,Cc1cccc(Oc2ccc(/C(=N/O)NC3CCC(C)CC3)cn2)c1 (stereo unspecified),59
